Measurements published in PubChem BioAssay AID1211 (NMMLSC, 2008).
Calls of active or inactive are those of the source. The rule behind the calls is not given here.

Molecular target: Estrogen receptor (Homo sapiens) (UniProt P03372)
Assay: ERalpha ligand binders by competition, primary screen, cell-based, Cos7 ERalpha-GFP, flow cytometry (AID 1211);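 note: 0% = DMSO vehicle wells and 100% = no E2-Alexa633 signal left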
Conditions: fluorescent ligand competition, at 10 µM, stronger effect = higher value

Estrogen receptor (Homo sapiens), sequence (P03372 whole entry, looked up): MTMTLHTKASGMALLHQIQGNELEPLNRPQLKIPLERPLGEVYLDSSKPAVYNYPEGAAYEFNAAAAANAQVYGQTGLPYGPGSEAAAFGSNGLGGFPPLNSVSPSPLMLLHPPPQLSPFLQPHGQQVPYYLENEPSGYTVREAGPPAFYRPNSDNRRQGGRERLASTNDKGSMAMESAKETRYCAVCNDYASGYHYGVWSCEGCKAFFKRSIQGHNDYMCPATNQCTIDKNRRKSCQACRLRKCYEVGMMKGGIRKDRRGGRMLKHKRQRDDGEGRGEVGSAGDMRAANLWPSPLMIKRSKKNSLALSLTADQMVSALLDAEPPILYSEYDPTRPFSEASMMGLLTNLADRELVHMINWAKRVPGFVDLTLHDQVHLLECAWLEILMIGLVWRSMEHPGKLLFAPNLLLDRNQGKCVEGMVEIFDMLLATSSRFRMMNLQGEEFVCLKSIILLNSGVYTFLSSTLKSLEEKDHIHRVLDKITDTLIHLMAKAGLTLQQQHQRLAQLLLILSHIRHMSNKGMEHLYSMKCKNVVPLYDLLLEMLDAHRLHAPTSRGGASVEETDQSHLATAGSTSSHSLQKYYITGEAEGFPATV

| Structure (SMILES) | inhibition of ligand binding |
| --- | --- |
| CNc1nnc(-c2cc3cc(Cl)ccc3oc2=O)s1 | 29% (inactive) |
| COc1cc(OC)cc(C(=O)NC2CCN(C(=O)N3c4ccccc4Sc4ccccc43)CC2)c1 | 6% (inactive) |
| CC(Oc1ccc(Cl)cc1Cl)C(=O)Nc1ccc2oc(-c3ccncc3)nc2c1 (stereo not drawn) | 48% (inactive) |
| Cc1ccc(Cc2cncc(O)c2)cc1S(=O)(=O)O | 36% (inactive) |
| O=C(O)C1Nc2c(O)cc(Cl)c([N+](=O)[O-])c2C2C=CCC12 (stereo not drawn) | 50% (inactive) |
| C=C(C)CNC(=S)NNC(=O)CCn1c2cc(Cl)ccc2c2ccc(Cl)cc21 | 60% (inactive) |
| Cc1cc(-c2ccccc2)nc2cc(C(N)=O)nn12 | 42% (inactive) |
| CCN1CCc2nc(NC(=O)Cc3ccc4c(c3)OCCO4)sc2C1 | 36% (inactive) |
| C=CCn1c(SCC(=O)NC(=O)NCc2ccco2)nc2sc(CC)cc2c1=O | 10% (inactive) |
| O=C(Nc1cccc(-c2cn3cccnc3n2)c1)c1ccc2c(c1)OCO2 | 22% (inactive) |
| COc1ccc(OC)c(N2C(=O)[C@@H]3C(c4ccccc4Cl)=NO[C@@H]3C2=O)c1 | 57% (inactive) |
| CCc1ccc(NC(=O)c2noc3c2CCC3)cc1 | 2% (inactive) |
| O=C(COC(=O)c1cccc(S(=O)(=O)N2CCc3ccccc3C2)c1)NCc1ccco1 | 35% (inactive) |
| CCCCn1c(NC(=O)CC)c(C#N)c2nc3ccccc3nc21 | 35% (inactive) |
| Cc1cc(Cl)ccc1OCC(=O)OC(C)C(=O)N(C)C (stereo not drawn) | 30% (inactive) |
| FC(F)(F)c1ccc2c(c1)C1C=CCC1C(c1ccncc1)N2 (stereo not drawn) | 61% (inactive) |
| CC(O)C1CCC2C3CC[C@H]4CC(O)CCC4(C)C3CC3(OCCO3)C12C (stereo partly drawn) | 33% (inactive) |
| COc1cc(/C=C2\OC(=O)c3c(OC)cccc32)ccc1O | 24% (inactive) |
| CCCc1cc(-n2ccnc2)n2c(nc3ccccc32)c1C#N | 14% (inactive) |
| Cc1ccc(-c2n[nH]c(=S)n2/N=C/C=C\c2ccccc2[N+](=O)[O-])cc1 | 40% (inactive) |

| Structure (SMILES) | inhibition of ligand binding |
| --- | --- |
| Oc1ccc(-c2nnc(-c3ccccc3)c(-c3ccccc3)n2)cc1 | 47% (inactive) |
| O=C(Nc1sc2c(c1C(=O)O)CCC2)c1ccccc1 | 15% (inactive) |
| CCSc1nnc(NC(=O)C2Cc3ccccc3CN2C(=O)c2ccco2)s1 (stereo not drawn) | 26% (inactive) |
| COc1ccccc1NC(=O)c1ccccc1NC(=O)c1cc(Cl)ccc1NC(=O)c1ccco1 | 32% (inactive) |
| CCc1nc(N)nc(N)c1-c1ccc(Cl)cc1 | 26% (inactive) |
| Cc1ccc(OCCN2CCN(CC(O)Cn3c4ccccc4c4ccccc43)CC2)cc1 (stereo not drawn) | 37% (inactive) |
| CCc1nc2sc3ccccc3c(=O)c2c(=O)n1Cc1ccco1 | 0% (inactive) |
| CCOc1cc(N2CCOCC2)c(OCC)cc1NC(=O)c1cc(-c2ccco2)nc2ccccc12 | 24% (inactive) |
| Cc1oc2c(C)c(O)ccc2c(=O)c1N1C(=O)c2ccccc2C1=O | 9% (inactive) |
| COc1ccc(C2=NN(C(=O)c3cccnc3)C(c3ccccc3)C2)cc1 (stereo not drawn) | 37% (inactive) |
| Cc1cccn2c(=O)c3cc(C(=O)O)n(C)c3nc12 | 33% (inactive) |
| CC1=C(SCCC#N)S/C(=C2\SC(C)=C(SCCC#N)S2)S1 | 59% (inactive) |
| CC(C)CN(C(=O)COC(=O)c1cc2c(s1)CCC2)C1CCS(=O)(=O)C1 (stereo not drawn) | 47% (inactive) |
| Oc1ccc(-c2cn3c(n2)SCC3)cc1 | 37% (inactive) |
| Nc1ccc2oc(-c3ccccc3Cl)cc(=O)c2c1O | 46% (inactive) |
| NC(=O)c1c(NC(=O)c2cc3ccccc3o2)sc2c1CCC2 | 43% (inactive) |
| Cc1oc2cc(O)ccc2c(=O)c1Oc1ccccc1 | 58% (active) |
| CCOc1ccc(CC2S/C(=N/c3ccccn3)NC2=O)cc1 (stereo not drawn) | 8% (inactive) |
| O=C1C2C3C=CC(C3)C2C(=O)N1c1cccc2cccnc12 (stereo not drawn) | 4% (inactive) |

Same assay, conditions: fluorescent ligand competition, binding inhibition, at 0.1 µM, stronger effect = higher value

| Structure (SMILES) | inhibition of ligand binding |
| --- | --- |
| CNc1nnc(-c2cc3cc(Cl)ccc3oc2=O)s1 | 58% |
| COc1cc(OC)cc(C(=O)NC2CCN(C(=O)N3c4ccccc4Sc4ccccc43)CC2)c1 | 22% |
| CC(Oc1ccc(Cl)cc1Cl)C(=O)Nc1ccc2oc(-c3ccncc3)nc2c1 (stereo not drawn) | 40% |
| Cc1ccc(Cc2cncc(O)c2)cc1S(=O)(=O)O | 20% |
| O=C(O)C1Nc2c(O)cc(Cl)c([N+](=O)[O-])c2C2C=CCC12 (stereo not drawn) | 20% |
| C=C(C)CNC(=S)NNC(=O)CCn1c2cc(Cl)ccc2c2ccc(Cl)cc21 | 15% |
| Cc1cc(-c2ccccc2)nc2cc(C(N)=O)nn12 | 5% |
| CCN1CCc2nc(NC(=O)Cc3ccc4c(c3)OCCO4)sc2C1 | 31% |
| C=CCn1c(SCC(=O)NC(=O)NCc2ccco2)nc2sc(CC)cc2c1=O | 3% |
| O=C(Nc1cccc(-c2cn3cccnc3n2)c1)c1ccc2c(c1)OCO2 | 10% |
| COc1ccc(OC)c(N2C(=O)[C@@H]3C(c4ccccc4Cl)=NO[C@@H]3C2=O)c1 | 24% |
| CCc1ccc(NC(=O)c2noc3c2CCC3)cc1 | 9% |
| O=C(COC(=O)c1cccc(S(=O)(=O)N2CCc3ccccc3C2)c1)NCc1ccco1 | 7% |
| CCCCn1c(NC(=O)CC)c(C#N)c2nc3ccccc3nc21 | 40% |
| Cc1cc(Cl)ccc1OCC(=O)OC(C)C(=O)N(C)C (stereo not drawn) | 53% |
| FC(F)(F)c1ccc2c(c1)C1C=CCC1C(c1ccncc1)N2 (stereo not drawn) | 27% |
| CC(O)C1CCC2C3CC[C@H]4CC(O)CCC4(C)C3CC3(OCCO3)C12C (stereo partly drawn) | 1% |
| COc1cc(/C=C2\OC(=O)c3c(OC)cccc32)ccc1O | 28% |
| CCCc1cc(-n2ccnc2)n2c(nc3ccccc32)c1C#N | 50% |
| Cc1ccc(-c2n[nH]c(=S)n2/N=C/C=C\c2ccccc2[N+](=O)[O-])cc1 | 57% |

| Structure (SMILES) | inhibition of ligand binding |
| --- | --- |
| Oc1ccc(-c2nnc(-c3ccccc3)c(-c3ccccc3)n2)cc1 | 51% |
| O=C(Nc1sc2c(c1C(=O)O)CCC2)c1ccccc1 | 61% |
| CCSc1nnc(NC(=O)C2Cc3ccccc3CN2C(=O)c2ccco2)s1 (stereo not drawn) | 44% |
| COc1ccccc1NC(=O)c1ccccc1NC(=O)c1cc(Cl)ccc1NC(=O)c1ccco1 | 3% |
| CCc1nc(N)nc(N)c1-c1ccc(Cl)cc1 | 25% |
| Cc1ccc(OCCN2CCN(CC(O)Cn3c4ccccc4c4ccccc43)CC2)cc1 (stereo not drawn) | 33% |
| CCc1nc2sc3ccccc3c(=O)c2c(=O)n1Cc1ccco1 | 23% |
| CCOc1cc(N2CCOCC2)c(OCC)cc1NC(=O)c1cc(-c2ccco2)nc2ccccc12 | 4% |
| Cc1oc2c(C)c(O)ccc2c(=O)c1N1C(=O)c2ccccc2C1=O | 52% |
| COc1ccc(C2=NN(C(=O)c3cccnc3)C(c3ccccc3)C2)cc1 (stereo not drawn) | 30% |
| Cc1cccn2c(=O)c3cc(C(=O)O)n(C)c3nc12 | 17% |
| CC1=C(SCCC#N)S/C(=C2\SC(C)=C(SCCC#N)S2)S1 | 11% |
| CC(C)CN(C(=O)COC(=O)c1cc2c(s1)CCC2)C1CCS(=O)(=O)C1 (stereo not drawn) | 21% |
| Oc1ccc(-c2cn3c(n2)SCC3)cc1 | 22% |
| Nc1ccc2oc(-c3ccccc3Cl)cc(=O)c2c1O | 30% |
| NC(=O)c1c(NC(=O)c2cc3ccccc3o2)sc2c1CCC2 | 5% |
| Cc1oc2cc(O)ccc2c(=O)c1Oc1ccccc1 | 93% |
| CCOc1ccc(CC2S/C(=N/c3ccccn3)NC2=O)cc1 (stereo not drawn) | 2% |
| O=C1C2C3C=CC(C3)C2C(=O)N1c1cccc2cccnc12 (stereo not drawn) | 57% |
